# Experimental data reported in PubChem BioAssay (NCATS).
# Results filed as inconclusive are left out. This is one part of the list. Calls of active or inactive are those of the source. Unless noted, the call rests on the fitted dose curve; in most records, active means well fitted curve in the direction sought with a large enough effect; inconclusive means small, poorly fitted or top-dose-only effect, or another doubt; inactive means no such curve, though single readings can be large; an effect the other way counts as inactive or inconclusive.
# What was measured:
# [1] = molecular target: Phosphoglycerate kinase, glycosomal (Trypanosoma brucei brucei) (UniProt P07378); assay: qHTS for inhibitors of Phosphogylcerate Kinase: Hit Validation Screen (AID 686980); conditions: TbPGK coupled GAPDH assay, Kinase-Glo luminescence; further: potency means the concentration at half of the fitted maximal effect; nearly all actives have a fitted effect of over 65% in size
# Chain of Phosphoglycerate kinase, glycosomal (Trypanosoma brucei brucei) (P07378 whole entry, looked up): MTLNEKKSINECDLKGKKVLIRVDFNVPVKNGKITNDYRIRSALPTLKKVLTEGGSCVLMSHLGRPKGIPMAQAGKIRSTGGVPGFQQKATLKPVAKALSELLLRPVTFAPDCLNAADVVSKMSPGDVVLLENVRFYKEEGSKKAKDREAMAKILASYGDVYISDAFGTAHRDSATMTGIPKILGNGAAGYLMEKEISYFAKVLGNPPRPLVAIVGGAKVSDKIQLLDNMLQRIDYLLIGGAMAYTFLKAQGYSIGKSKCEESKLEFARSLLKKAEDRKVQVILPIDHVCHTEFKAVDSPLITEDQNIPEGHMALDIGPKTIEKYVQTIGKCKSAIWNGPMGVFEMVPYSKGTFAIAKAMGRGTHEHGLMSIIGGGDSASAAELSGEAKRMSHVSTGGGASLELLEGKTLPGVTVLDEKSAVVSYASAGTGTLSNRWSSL
# In short: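 Recombinant glycosomal PGK reaction used 1,3-bisphosphoglycerate generated in-well by GAPDH (100nM final) in 100mM TEA pH 7.6, 5mM MgCl2, 0.01% Tween-20. After 60 minutes at room temperature, ATP was read by Kinase-Glo Plus luminescence end-point.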
# [2] = molecular target: DNA polymerase iota (Homo sapiens) (UniProt Q9UNA4); assay: qHTS for Inhibitors of Polymerase Iota: Confirmatory Assay for Cherry-picked Compounds (AID 720496); conditions: Pol iota primer extension, TAMRA/BHQ fluorescence; further: potency means the concentration at half of the fitted maximal effect
# In short: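 Extension of a quenched TAMRA-reporter/BHQ-2-template DNA substrate (50 nM) by 10 nM Pol iota after 15 min compound preincubation. Strand-displacement fluorescence (525/598 nm) was read kinetically at 0 and 10 min. Buffer-only wells served as negative control.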
# [3] = molecular target: DNA polymerase kappa (Homo sapiens) (UniProt Q9UBT6); assay: qHTS for Inhibitors of Polymerase Kappa: Confirmatory Assay for Cherry-picked Compounds (AID 720501); conditions: purified Pol-kappa, fluorescent strand-displacement substrate; further: potency means the concentration at half of the fitted maximal effect
# Chain of DNA polymerase kappa (Homo sapiens) (Q9UBT6 whole entry, looked up): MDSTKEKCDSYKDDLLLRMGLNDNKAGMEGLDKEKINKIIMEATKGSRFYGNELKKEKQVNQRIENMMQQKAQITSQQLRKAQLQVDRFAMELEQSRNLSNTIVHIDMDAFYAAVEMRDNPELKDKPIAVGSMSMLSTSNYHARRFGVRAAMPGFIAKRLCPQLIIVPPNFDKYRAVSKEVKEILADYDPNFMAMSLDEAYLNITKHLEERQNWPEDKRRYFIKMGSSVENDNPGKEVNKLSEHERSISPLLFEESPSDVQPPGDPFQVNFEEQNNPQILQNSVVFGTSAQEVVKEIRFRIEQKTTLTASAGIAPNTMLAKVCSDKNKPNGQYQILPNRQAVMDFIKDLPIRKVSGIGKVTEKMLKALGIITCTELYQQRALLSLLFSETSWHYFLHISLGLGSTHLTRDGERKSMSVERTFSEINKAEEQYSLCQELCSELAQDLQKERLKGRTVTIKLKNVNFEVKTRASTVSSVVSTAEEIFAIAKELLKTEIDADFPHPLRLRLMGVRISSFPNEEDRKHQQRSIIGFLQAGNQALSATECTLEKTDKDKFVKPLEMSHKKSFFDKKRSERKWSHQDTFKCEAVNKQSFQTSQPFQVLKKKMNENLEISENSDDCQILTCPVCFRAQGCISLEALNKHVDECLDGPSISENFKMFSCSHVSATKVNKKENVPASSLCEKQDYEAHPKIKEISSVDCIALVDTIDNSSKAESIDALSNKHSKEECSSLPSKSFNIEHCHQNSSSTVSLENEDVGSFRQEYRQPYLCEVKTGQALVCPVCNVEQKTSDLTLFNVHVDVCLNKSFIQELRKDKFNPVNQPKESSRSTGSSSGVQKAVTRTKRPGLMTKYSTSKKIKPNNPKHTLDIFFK
# In short: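 10 nM human Pol-kappa was preincubated with compound 15 min at room temperature, then 50 nM (final) primer/template substrate with TAMRA-labeled reporter strand and BHQ-2-labeled template added. Fluorescence (Ex 525, Em 598 nm) read at 0 and 10 min.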
# [4] = molecular target: DNA polymerase eta (Homo sapiens) (UniProt Q9Y253); assay: qHTS for Inhibitors of Polymerase Eta: Confirmatory Assay for Cherry-picked Compounds (AID 720502); conditions: Pol eta primer extension, TAMRA/BHQ fluorescence, 10 min; further: potency means the concentration at half of the fitted maximal effect
# In short: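 Enzyme at 10 nM is mixed with pin-transferred compound and left 15 min at room temperature. Substrate (50 nM final) is then added, and plates are read at 0 min and after 10 min.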
# [5] = molecular target: Cytochrome P450 2C9 (Homo sapiens) (UniProt P11712); assay: Cytochrome P450 family 2 subfamily C member 9 (CYP2C9) small molecule antagonists: luciferase biochemical (cell-free) qHTS assay (AID 1645842; active means well fitted curve in the direction sought with a large enough effect in the repeat runs; an effect the other way counts as inactive or inconclusive; further: nearly all actives have a fitted effect of over 55% in size; further: potency means the concentration at half of the fitted maximal effect)
# Chain of Cytochrome P450 2C9 (Homo sapiens) (P11712 whole entry, looked up): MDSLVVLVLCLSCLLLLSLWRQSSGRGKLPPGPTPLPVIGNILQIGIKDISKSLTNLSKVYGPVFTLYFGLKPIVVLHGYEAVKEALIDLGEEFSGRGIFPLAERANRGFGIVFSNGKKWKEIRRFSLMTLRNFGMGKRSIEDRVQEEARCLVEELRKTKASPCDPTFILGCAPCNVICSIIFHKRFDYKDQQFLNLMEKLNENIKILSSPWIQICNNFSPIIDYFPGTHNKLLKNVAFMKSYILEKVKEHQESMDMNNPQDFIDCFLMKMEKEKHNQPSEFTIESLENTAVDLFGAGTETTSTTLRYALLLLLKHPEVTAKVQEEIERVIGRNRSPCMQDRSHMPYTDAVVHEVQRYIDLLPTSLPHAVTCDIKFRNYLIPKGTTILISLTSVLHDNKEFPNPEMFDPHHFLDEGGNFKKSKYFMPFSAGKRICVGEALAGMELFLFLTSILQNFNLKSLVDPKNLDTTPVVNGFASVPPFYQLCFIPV
# In short: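 P450-Glo CYP2C9 system: proluciferin substrate with enzyme in mix containing 0.4% BSA, 10 min at room temperature, then NADPH regeneration solution added and incubated 1 h at 37C. Detection reagent stopped reaction; luminescence read after 20 min as RLU.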
# [6] = molecular target: Glutathione peroxidase 1 (Homo sapiens) (UniProt P07203); assay: Primary qHTS Assay for Inhibitors of Recombinant Selenoprotein Glutathione Peroxidase 1 (GPX1) (AID 1845191); further: nearly all actives have a fitted effect of over 65% in size; further: potency means the concentration at half of the fitted maximal effect
# Chain of Glutathione peroxidase 1 (Homo sapiens) (P07203 whole entry, looked up): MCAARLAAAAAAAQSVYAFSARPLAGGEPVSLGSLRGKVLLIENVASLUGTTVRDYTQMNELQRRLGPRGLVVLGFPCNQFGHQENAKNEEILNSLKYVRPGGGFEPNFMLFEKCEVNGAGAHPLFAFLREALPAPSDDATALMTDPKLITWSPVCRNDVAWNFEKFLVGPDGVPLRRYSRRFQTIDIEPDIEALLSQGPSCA
# In short: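 GR-coupled readout: NADPH consumption tracked by fluorescence, ex 340/em 450 nm, at t=0 and after 15 min at RT. Final mix 10 nM GPX1, 1 mM GSH, 0.5 mM CHP, 0.5 mM NADPH, 100 nM GR, 0.01% BSA, following 30 min enzyme–compound preincubation.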
# [7] = molecular target: Phospholipid hydroperoxide glutathione peroxidase GPX4 (Homo sapiens) (UniProt P36969); assay: Primary qHTS Assay for Inhibitors of Recombinant Selenoprotein Glutathione Peroxidase 4 (GPX4) (AID 1845192); further: nearly all actives have a fitted effect of over 65% in size
# Chain of Phospholipid hydroperoxide glutathione peroxidase GPX4 (Homo sapiens) (P36969 whole entry, looked up): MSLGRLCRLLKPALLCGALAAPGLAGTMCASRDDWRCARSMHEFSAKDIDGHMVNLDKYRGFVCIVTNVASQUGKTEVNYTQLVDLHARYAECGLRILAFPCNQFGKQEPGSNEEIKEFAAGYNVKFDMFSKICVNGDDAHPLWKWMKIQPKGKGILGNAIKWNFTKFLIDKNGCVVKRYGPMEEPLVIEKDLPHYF
# In short: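 Steps: GPX4 plus compound, 30 min RT; add GR/GSH/NADPH master mix; start with cumene hydroperoxide; read 340/450 nm fluorescence at 0 and 15 min. Finals were 200 nM GPX4, 1 mM GSH, 0.5 mM CHP, 0.5 mM NADPH, 100 nM GR.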
# [8] = molecular target: Rap guanine nucleotide exchange factor 3 (Homo sapiens) (UniProt O95398); assay: Confirmatory qHTS for antagonist of cAMP-regulated guanine nucleotide exchange factor 3 (EPAC1) (AID 1645880); further: potency means the concentration at half of the fitted maximal effect; nearly all actives have a fitted effect of over 55% in size
# Chain of Rap guanine nucleotide exchange factor 3 (Homo sapiens) (O95398 whole entry, looked up): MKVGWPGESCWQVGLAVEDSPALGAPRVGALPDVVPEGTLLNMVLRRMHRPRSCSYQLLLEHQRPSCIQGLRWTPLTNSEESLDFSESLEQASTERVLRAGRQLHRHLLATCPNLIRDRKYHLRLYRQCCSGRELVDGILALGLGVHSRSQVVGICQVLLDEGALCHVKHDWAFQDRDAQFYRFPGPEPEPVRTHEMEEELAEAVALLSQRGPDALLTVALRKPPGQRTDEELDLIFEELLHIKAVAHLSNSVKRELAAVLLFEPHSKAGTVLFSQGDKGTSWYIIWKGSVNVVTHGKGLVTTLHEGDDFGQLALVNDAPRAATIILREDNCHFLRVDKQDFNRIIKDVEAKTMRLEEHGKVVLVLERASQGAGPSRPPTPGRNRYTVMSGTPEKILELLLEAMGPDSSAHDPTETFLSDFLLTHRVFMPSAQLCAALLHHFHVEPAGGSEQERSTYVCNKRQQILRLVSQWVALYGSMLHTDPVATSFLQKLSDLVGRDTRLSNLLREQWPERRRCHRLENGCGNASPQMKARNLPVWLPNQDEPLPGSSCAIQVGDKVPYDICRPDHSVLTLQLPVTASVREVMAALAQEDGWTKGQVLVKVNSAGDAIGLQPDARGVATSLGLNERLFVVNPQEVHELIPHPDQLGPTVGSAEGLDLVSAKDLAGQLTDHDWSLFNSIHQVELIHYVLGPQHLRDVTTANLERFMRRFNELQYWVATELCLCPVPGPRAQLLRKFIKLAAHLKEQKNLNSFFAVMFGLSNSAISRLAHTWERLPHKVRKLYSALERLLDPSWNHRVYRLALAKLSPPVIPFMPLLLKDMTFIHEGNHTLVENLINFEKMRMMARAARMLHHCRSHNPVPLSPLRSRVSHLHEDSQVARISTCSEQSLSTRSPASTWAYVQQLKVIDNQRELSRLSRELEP
# In short: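 Released BODIPY-GDP fluoresces less than Rap1-bound BODIPY-GDP; the signal is followed at 480/540 nm at 5-min intervals over 30 min, after 5 min at room temperature. Reactions contain 100 nM EPAC1, 250 nM RAP1B-BODIPY-GDP and 50 uM GDP; results are normalized to ATA and DMSO.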
# [9] = molecular target: Rap guanine nucleotide exchange factor 3 (Homo sapiens) (UniProt O95398); assay: Confirmatory qHTS for agonist of cAMP-regulated guanine nucleotide exchange factor 3 (EPAC1) (AID 1645881);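 further: EPAC1 catalysed release of BODIPY-GDP from Rap1B seen as fluorescence loss; 100% = effect of cAMP agonist control; nearly all actives have a fitted effect of over 75% in size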
# [10] = molecular target: Rap guanine nucleotide exchange factor 4 (Homo sapiens) (UniProt Q8WZA2); assay: Confirmatory qHTS for agonist of cAMP-regulated guanine nucleotide exchange factor 4 (EPAC2) (AID 1645884);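 further: nucleotide exchange releases bodipy-GDP from Rap1 and this lowers its fluorescence; on the % scale 0 is the no-effect control and ±100 the full control effect; nearly all actives have a fitted effect of over 65% in size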
# Chain of Rap guanine nucleotide exchange factor 4 (Homo sapiens) (Q8WZA2 whole entry, looked up): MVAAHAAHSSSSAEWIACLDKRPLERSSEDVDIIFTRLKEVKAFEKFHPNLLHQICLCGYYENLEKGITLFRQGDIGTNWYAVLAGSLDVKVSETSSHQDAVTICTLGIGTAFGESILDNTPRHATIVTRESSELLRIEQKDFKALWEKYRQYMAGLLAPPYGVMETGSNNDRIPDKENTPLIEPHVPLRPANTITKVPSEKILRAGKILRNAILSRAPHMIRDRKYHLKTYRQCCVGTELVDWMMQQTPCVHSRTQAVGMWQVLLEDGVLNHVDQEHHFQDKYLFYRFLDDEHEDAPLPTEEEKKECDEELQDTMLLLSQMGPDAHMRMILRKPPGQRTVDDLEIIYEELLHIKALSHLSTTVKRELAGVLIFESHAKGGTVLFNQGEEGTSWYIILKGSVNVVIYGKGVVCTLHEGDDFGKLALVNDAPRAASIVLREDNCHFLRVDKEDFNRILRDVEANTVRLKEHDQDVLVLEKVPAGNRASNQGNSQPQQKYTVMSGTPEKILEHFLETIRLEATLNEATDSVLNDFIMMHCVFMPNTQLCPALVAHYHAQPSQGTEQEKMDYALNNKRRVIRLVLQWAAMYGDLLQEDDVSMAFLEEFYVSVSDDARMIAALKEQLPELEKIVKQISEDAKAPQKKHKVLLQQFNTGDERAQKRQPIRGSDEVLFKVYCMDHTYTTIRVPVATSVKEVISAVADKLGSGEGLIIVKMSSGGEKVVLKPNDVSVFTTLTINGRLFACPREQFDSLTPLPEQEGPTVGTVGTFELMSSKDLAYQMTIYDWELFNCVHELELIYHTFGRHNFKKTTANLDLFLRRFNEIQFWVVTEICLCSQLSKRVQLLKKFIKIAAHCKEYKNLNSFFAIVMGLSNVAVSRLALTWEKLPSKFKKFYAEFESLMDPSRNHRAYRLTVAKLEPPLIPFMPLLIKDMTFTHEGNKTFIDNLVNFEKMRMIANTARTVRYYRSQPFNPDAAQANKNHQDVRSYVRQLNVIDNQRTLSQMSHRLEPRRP
# [11] = molecular target: Rap guanine nucleotide exchange factor 4 (Homo sapiens) (UniProt Q8WZA2); assay: Confirmatory qHTS for antagonist of cAMP-regulated guanine nucleotide exchange factor 4 (EPAC2) (AID 1645885); further: nearly all actives have a fitted effect of over 25% in size
# [12] = molecular target: Rap guanine nucleotide exchange factor 3 (Homo sapiens) (UniProt O95398); assay: Counterscreen qHTS for antagonist of cAMP-regulated guanine nucleotide exchange factor 3 (EPAC1) (AID 1645888); further: % of control where 0% means no effect
# In short: (§1)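 Rap1B–BODIPY-GDP (250 nM) with 50 uM GDP; compounds pin-transferred to 9.74 nM–152 uM final (activator) or from 7.32 nM upwards (inhibitor). Fluorescence Ex/Em 480/540 nm read at 5 and 30 min, then after adding cAMP or buffer, at room temperature.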
# [13] = molecular target: Rap guanine nucleotide exchange factor 3 (Homo sapiens) (UniProt O95398); assay: Counterscreen qHTS for agonist of cAMP-regulated guanine nucleotide exchange factor 3 (EPAC1) (AID 1645889); further: % of control where 0% means no effect; nearly all actives have a fitted effect of over 40% in size
# In short: as §1
# [14] = qHTS for Inhibitors of Ubiquitin-specific Protease USP2a Using CHOP2 as the Reporter: K633 Counterscreen (AID 652168); further: series mostly up to about 57 µM; % of control where 0% means no effect
# In short: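 Detection-system control: fluorescence of K48-linked DiUb-4IQF substrate (100 nM as added) tracked over time, Ex 525/Em 598, with pinned compounds and no enzyme, in pH 8 Tris buffer containing beta-mercaptoethanol and 0.05% Chaps.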
# [15] = molecular target: Ubiquitin carboxyl-terminal hydrolase 2 (Homo sapiens) (UniProt O75604); assay: qHTS for Inhibitors of Ubiquitin-specific Protease USP2a Using CHOP2 as the Reporter: K484 Substrate (AID 652173); conditions: USP2 cleavage of DiUb K48 IQF substrate, fluorescence;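 further: cleavage of internally quenched K48 di-ubiquitin substrate measured as rising fluorescence over time; potency means the concentration at half of the fitted maximal effect; nearly all actives have a fitted effect of over 70% in size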
# Chain of Ubiquitin carboxyl-terminal hydrolase 2 (Homo sapiens) (O75604 whole entry, looked up): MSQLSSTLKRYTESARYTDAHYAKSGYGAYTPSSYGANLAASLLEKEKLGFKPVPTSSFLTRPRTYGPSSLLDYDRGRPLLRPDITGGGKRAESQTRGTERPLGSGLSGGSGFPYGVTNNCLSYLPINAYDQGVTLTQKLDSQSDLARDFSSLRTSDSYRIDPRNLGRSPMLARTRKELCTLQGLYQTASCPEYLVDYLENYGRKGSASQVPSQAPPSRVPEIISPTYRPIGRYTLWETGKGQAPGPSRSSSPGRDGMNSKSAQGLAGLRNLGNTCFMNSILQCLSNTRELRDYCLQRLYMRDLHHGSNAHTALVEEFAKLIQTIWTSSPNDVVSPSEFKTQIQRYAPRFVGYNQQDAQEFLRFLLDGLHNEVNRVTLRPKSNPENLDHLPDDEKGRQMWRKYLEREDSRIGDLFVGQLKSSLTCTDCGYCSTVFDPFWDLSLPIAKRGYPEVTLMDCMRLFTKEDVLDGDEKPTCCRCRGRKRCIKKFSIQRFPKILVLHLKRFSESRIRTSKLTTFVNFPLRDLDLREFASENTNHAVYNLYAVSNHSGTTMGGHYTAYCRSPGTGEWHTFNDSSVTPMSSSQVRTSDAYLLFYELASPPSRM
# In short: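 Kinetic fluorescence (Ex 525/Em 598) tracked cleavage of an internally quenched K48 di-ubiquitin substrate, added as a 100 nM solution. The enzyme was added as a 5 nM USP2 solution before compound pinning, with no-enzyme controls. Buffer: Tris pH 8, beta-mercaptoethanol, CHAPS.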
# [16] = molecular target: N-terminal Xaa-Pro-Lys N-methyltransferase 1 (Homo sapiens) (UniProt Q9BV86); assay: Confirmatory qHTS for Inhibitors of N-terminal methyltransferase 1 (NTMT1): MTaseGlo Assay (AID 1645874)
# Chain of N-terminal Xaa-Pro-Lys N-methyltransferase 1 (Homo sapiens) (Q9BV86 whole entry, looked up): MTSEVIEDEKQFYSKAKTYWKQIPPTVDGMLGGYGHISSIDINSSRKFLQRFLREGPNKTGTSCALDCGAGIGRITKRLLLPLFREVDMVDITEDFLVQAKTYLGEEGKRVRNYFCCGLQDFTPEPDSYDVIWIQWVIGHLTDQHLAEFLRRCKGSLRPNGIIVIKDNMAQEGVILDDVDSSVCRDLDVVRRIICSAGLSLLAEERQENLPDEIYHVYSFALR
# In short: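 MTase-Glo luminescence measured SAH formed by 125 nM NTMT1 from 100 uM SAM and 1 uM SPKRIA peptide over 30 min at room temperature, following 15 min compound preincubation. Percent inhibition against no-enzyme and DMSO controls gave 4-parameter Hill fits.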
# [17] = Primary qHTS for inhibitors of nuclear receptor binding SET domain protein 2 (NSD2) in an isogenic RCH-ACV NSD2 p.E1099K mutant (9B) (AID 1645876); further: potency means the concentration at half of the fitted maximal effect; nearly all actives have a fitted effect of over 70% in size
# [18] = Primary qHTS for inhibitors of nuclear receptor binding SET domain protein 2 (NSD2) in an RCH-ACV wild type WT cells (2C) (AID 1645877); further: potency means the concentration at half of the fitted maximal effect; nearly all actives have a fitted effect of over 70% in size
# [19] = NCATS anti-infectives library activity on HEK293 viability as a counter-qHTS vs the C. elegans viability qHTS (AID 1745854); further: on the % scale 0 is the no-effect control and ±100 the full control effect
# In short: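 CellTiter-Glo luminescence, read on a CCD imager, scored viability of HEK293 cells after 24 hr compound exposure at 37C. Library tested in several concentrations, 1:5 steps, up to 41.7 uM; digitonin served as control.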
# [20] = qHTS drug screen for cell cycle checkpoint inhibitors in PARPi-resistant BRCA-mutant ovarian cancer cell lines. (AID 1963452; calls by dose curve); conditions: PEO1/OlaR viability, CellTiter-Glo luminescence, 96 h, stronger effect = lower value
# In short: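 PEO1, PEO4 and PEO1/OlaR ovarian cancer cells, 600 per well, exposed 96 h at 37C to a dilution series. Viability read by CellTiter-Glo luminescence, normalized to DMSO and empty wells; activity summarized as Z-AUC.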
structure (smiles),measurement,setting,value
C=CC1=C(C(=O)O)N2C(=O)[C@@H](NC(=O)/C(=N\OCC(=O)O)c3csc(N)n3)[C@H]2SC1,Potency,[1],4.11 µM (active)
same,Potency,[2],7.52 µM (active)
same,Potency,[3],4.74 µM (active)
same,Potency,[4],19 µM (active)
same,Potency,[5],inactive
same,Potency,[6],7.18 µM (active)
same,Potency,[7],inactive
COc1ccccc1NC(=O)CSc1nc(-c2ccc(C(C)(C)C)cc2)c(C#N)c(=O)[nH]1,Potency,[5],0.756 µM (active)
same,Potency,[8],67.5 µM (active)
same,Potency,[9],inactive
same,Potency,[10],inactive
same,outcome,[11],inactive [at 12.7 µM]
same,Potency,[12],inactive
same,Potency,[13],inactive
CCOc1ccc2nc(N3CCC(C(=O)Nc4ccccc4CC)CC3)sc2c1,Potency,[5],6.01 µM (active)
CCN(CC)S(=O)(=O)c1ccc2c(c1)nc(CN(C)C(=O)Nc1cccc(Cl)c1)n2C,Potency,[5],0.849 µM (active)
CCCOCc1cc(CN2CCN(c3ccccc3OC)CC2)c(O)c2ncccc12,Potency,[5],7.56 µM (active)
CCCCCCCCC=CCCCCCCCC(=O)NCCOC(=O)CC(C(=O)O)S(=O)(=O)O (stereo not drawn),Potency,[5],8.49 µM (active)
same,Potency,[6],inactive
same,Potency,[7],inactive
O=C(O)C1CSC(C(=O)O)N1 (stereo not drawn),Potency,[5],inactive
Cc1ccccc1C(=O)Nc1sc2c(c1C(=O)O)CCC(C(C)(C)C)C2 (stereo not drawn),Potency,[5],inactive
CCOc1ccccc1CNC(=O)C1CCN(S(=O)(=O)c2c(C)noc2/C=C/c2ccccc2F)CC1,Potency,[5],0.151 µM (active)
Cc1cc(F)ccc1S(=O)(=O)Nc1cnccc1C(=O)Nc1nc(-c2ccccc2)cs1,outcome,[14],inactive
same,Potency,[15],968 nM (active)
same,Potency,[16],21.8 µM (active)
COc1ccc(C(=O)Nc2noc3ccccc23)cc1,Potency,[16],39.8 µM (active)
Cc1ccc(-n2ncc3c(NCCO)ncnc32)cc1Cl,Potency,[16],31.6 µM (active)
CC[C@]12C=CCN3CC[C@@]4(c5cc([C@@]6(C(=O)OC)CC7C[C@@H](C(C)(F)F)CN(Cc8c6[nH]c6ccccc86)C7)c(OC)cc5N(C)[C@H]4[C@@](O)(C(=O)OC)[C@@H]1OC(C)=O)[C@@H]32 (stereo partly drawn),Potency,[17],0.263 µM (active)
same,Potency,[18],0.186 µM (active)
O=C(NO)c1cnc(NC2(c3ccccc3)CC2)nc1,Potency,[17],7.42 µM (active)
same,Potency,[18],7.42 µM (active)
same,outcome,[19],inactive
same,Potency,[6],inactive
same,Potency,[7],inactive
same,Z-AUC,[20],-0.236 (inactive)
same,Z-AUC,[20]; measured here: PEO1 parental Z-AUC,0.229
same,Z-AUC,[20]; measured here: PEO4 Z-AUC,0.185
